# PubChem BioAssay
# The source made the active and inactive calls.
# What was measured:
# [1] = small molecules captured by biotinylated probe aFSTL3 – biochemical, small-molecule microarray, fluorescence 635/667, stem cell growth factor project, primary screen (AID 1064); settings: higher = more signal;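 further: measures binding of the biotinylated anti-FSTL3 antibody to printed compounds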
# [2] = binders from COS7 lysate, DM2A8 probe, primary screen, torsin A project, cell lysate, small-molecule microarray, fluorescence 635/667 (AID 1065); settings: higher = more signal, COS7 lysate expressing mutant human TOR1A
# [3] = small molecules captured by biotinylated probe aFGF2 – biochemical, small-molecule microarray, fluorescence 635/667, stem cell growth factor project, primary screen (AID 1067); settings: higher = more signal;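 further: measures binding of biotinylated aFGF2 protein to printed compounds on slides; z-score merges feature fluorescence and signal-to-noise across triplicate slides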
# [4] = small molecules captured by biotinylated probe aFGF10 – biochemical, small-molecule microarray, fluorescence 635/667, stem cell growth factor project, primary screen (AID 1071); settings: higher = more signal;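 further: score merges 667 nm spot intensity and signal to noise from triplicate slides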
# [5] = biological target: Neurogenic locus notch homolog protein 2 (Homo sapiens) (UniProt Q04721); assay: small molecules binding Notch2 protein – biochemical, small-molecule microarray, 635 nm fluorescence, stem cell growth factors, primary screen (AID 1073); settings: higher = more signal
# Neurogenic locus notch homolog protein 2 (Homo sapiens), sequence (Q04721 whole entry, looked up, canonical isoform): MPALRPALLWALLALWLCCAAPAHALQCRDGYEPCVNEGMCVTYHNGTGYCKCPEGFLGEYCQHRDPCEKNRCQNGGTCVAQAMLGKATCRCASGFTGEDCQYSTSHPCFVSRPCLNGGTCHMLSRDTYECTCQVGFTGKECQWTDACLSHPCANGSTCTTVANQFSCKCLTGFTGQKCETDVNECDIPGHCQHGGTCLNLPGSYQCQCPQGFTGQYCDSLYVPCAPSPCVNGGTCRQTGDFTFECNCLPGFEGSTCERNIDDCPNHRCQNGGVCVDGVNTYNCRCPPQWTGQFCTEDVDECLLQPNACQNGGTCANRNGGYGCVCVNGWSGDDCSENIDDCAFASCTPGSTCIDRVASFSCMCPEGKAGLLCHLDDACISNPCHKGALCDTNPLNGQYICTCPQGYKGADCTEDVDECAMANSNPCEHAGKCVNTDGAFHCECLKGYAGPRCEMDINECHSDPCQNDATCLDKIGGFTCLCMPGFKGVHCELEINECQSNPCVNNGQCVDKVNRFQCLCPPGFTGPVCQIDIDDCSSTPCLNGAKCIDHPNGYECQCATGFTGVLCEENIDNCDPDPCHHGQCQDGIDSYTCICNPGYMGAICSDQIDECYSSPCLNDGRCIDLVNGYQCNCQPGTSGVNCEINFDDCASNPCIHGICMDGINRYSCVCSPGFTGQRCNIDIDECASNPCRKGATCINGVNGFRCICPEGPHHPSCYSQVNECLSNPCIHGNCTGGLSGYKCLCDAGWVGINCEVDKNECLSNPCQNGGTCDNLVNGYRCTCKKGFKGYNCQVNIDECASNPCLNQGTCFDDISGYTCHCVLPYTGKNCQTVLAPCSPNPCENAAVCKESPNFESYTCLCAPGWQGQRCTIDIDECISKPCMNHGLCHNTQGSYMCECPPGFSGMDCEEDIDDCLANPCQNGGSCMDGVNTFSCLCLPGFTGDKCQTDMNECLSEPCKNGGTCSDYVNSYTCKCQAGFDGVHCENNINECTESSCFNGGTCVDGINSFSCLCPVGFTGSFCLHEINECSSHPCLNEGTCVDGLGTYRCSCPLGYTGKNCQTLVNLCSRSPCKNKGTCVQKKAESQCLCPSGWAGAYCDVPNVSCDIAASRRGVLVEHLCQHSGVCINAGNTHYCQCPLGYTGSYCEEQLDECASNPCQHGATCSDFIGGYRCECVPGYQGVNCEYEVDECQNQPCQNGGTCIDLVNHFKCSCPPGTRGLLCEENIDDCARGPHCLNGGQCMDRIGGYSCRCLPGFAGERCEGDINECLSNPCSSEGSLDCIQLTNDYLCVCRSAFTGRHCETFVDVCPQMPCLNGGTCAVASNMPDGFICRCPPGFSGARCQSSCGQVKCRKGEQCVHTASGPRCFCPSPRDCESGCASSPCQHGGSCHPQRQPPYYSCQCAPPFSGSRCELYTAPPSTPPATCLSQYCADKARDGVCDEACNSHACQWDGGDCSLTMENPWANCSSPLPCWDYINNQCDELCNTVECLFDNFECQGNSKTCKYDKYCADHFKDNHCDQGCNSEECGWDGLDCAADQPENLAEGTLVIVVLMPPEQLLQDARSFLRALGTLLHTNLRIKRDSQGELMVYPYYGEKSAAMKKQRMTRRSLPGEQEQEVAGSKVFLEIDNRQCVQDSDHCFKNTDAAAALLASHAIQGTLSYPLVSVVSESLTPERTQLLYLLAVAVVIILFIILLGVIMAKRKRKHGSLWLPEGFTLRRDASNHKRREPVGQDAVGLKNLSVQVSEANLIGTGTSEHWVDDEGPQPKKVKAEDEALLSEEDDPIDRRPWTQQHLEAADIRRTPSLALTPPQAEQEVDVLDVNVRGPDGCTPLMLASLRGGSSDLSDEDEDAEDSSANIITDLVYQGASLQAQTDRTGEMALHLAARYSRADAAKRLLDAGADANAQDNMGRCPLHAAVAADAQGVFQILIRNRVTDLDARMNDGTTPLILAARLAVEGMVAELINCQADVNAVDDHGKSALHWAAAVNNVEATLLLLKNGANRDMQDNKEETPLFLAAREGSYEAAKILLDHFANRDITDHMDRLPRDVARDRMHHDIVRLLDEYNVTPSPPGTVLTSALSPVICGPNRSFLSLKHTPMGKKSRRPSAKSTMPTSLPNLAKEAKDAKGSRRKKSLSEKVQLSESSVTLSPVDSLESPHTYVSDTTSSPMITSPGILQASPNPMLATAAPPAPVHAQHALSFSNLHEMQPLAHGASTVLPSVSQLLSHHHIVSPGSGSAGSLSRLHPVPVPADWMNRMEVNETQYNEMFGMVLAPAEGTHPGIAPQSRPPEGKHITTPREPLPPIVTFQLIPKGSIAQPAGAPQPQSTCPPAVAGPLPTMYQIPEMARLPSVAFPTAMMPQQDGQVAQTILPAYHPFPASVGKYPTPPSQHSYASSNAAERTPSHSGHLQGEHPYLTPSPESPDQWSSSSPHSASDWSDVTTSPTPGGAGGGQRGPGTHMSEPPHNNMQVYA
# [6] = biological target: Pro-neuregulin-1, membrane-bound isoform (Homo sapiens) (UniProt Q02297); assay: small molecules binding neuregulin-1 protein – biochemical, small-molecule microarray, fluorescence 635/667, psychiatric disease protein project, primary screen (AID 1075); settings: NRG1 binding, 635 nm fluorescence, higher = more signal;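 further: score combines 667 nm spot fluorescence with signal to noise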
# Pro-neuregulin-1, membrane-bound isoform (Homo sapiens), sequence (Q02297 whole entry, looked up, the tested form may be a part, canonical isoform): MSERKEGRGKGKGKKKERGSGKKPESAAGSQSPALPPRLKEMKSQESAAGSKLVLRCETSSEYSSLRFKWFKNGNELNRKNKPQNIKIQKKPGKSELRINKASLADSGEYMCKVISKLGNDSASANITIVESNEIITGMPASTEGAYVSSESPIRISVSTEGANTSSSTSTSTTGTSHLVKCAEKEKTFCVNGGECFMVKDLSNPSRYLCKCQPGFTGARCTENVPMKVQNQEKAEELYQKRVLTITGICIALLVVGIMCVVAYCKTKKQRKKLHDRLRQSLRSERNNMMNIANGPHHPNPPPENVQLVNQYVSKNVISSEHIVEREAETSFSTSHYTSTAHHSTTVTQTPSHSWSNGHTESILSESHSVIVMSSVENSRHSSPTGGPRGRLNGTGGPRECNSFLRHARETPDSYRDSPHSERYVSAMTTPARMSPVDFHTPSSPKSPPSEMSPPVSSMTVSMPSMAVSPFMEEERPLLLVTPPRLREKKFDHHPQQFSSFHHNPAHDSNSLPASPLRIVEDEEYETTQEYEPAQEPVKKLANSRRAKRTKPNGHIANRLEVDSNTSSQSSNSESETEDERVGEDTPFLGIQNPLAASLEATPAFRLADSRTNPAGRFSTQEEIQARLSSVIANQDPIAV
# [7] = test system: Neuregulin-1 EGF-like domain; assay: small molecules binding NRG1 EGF domain – biochemical, small-molecule microarray, 635 nm fluorescence, primary screen (AID 1081); settings: higher = more signal;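 further: binding of the protein to compounds printed on small-molecule microarray slides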
# [8] = FRG1 expression reporter modulators in myotubes – cell-based, C2C12 myotubes, firefly/Renilla luciferase, luminescence, FRG1 inhibition for FSHD, primary screen (AID 1084); settings: FRG1 promoter luciferase, higher = more signal, called active from +8 up or from −8 down
# [9] = small molecules captured by biotinylated probe aFST – biochemical, small-molecule microarray, fluorescence 635/667, stem cell growth factor project, primary screen (AID 1086); settings: higher = more signal;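 further: score merges 667 nm fluorescence with signal-to-noise of each printed compound spot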
# [10] = binders of probe aHhip on microarray, primary screen, stem cell growth factor project, biochemical, small-molecule microarray, fluorescence 635/667 (AID 1087); settings: higher = more signal;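 further: score merges spot fluorescence at 667nm with spot signal to noise ratio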
SMILES,composite z-score [1],composite z-score [2],composite z-score [3],composite z-score [4],composite z-score [5],composite z-score [6],composite z-score [7],z-score [8],composite z-score [9],composite z-score [10]
O=C1C[C@]2(c3ccc([N+](=O)[O-])cc3)C(=O)N(C3CC3)c3cc(CO)ccc3[C@H]2N1C1CCCCC1,-0.351,-0.124,-0.164,0.097,-0.0343,-0.123,-0.0608,0.413 (inactive),-0.0927,-0.236
CCOC(=O)C[C@H]1[C@H](OC(=O)c2ccccc2-c2ccccc2)[C@@H](NC(=O)c2ccc3ccccc3c2)c2cc(OCCCO)ccc2N1C(=O)Cc1ccc(OC)cc1,0.225,0.0793,-0.118,0.162,-0.105,0.0671,-0.58,1.11 (inactive),0.206,-0.0645
C=CCN1C(=O)[C@@]2(O[C@@H](CCn3cc([C@H](O)c4ccccc4)nn3)[C@H]([Si](C)(C)c3ccc(OC)cc3)[C@H]2C)c2cc(N3C(=O)c4cccc5cccc3c45)ccc21,0.241,-0.477,-0.151,-0.215,-0.902,0.548,0.482,-1.04 (inactive),-0.365,-0.271
C=CC[C@]1(C(=O)NCC(O)CO)COC(c2ccc(OCCCO)cc2)=N1 (stereo not given in full),1.3,1.29,0.0163,-0.0216,-0.888,0.0498,0.99,1.14 (inactive),0.0371,-0.141
COc1cc(OC)c(C(O)C2C=CC3C(=O)N(c4ccccc4)C(=O)C3N2Nc2ccc(C(C)C)cc2)cc1Br (stereo not given),0.108,-0.0919,0.0559,0.774,1.44,1.4,1.28,-2.19 (inactive),1.2,-0.0994
C=C(CCCC)/C(=C/C[C@@H](OC(C)=O)c1ccc(CO)o1)c1cnc2ccccc2c1,-0.593,0.361,-0.0744,1.14,1.31,1.31,1.28,-0.16 (inactive),0.128,-0.179
COC(=O)[C@@]1(Cc2ccc(OC)cc2)[C@H]2c3cc(C(=O)N4CCCC4)n(Cc4ccc(C(F)(F)F)nc4)c3C[C@H]2CN1C(=O)c1ccccc1,0.308,0.374,-0.102,0.999,1.21,1.66,1.24,0.491 (inactive),-0.25,0.388
Cc1ccc(S[C@]2(C(=O)NCc3ccccc3)CC(=O)N(Cc3ccccc3C(F)(F)F)[C@@H]2c2ccc(CO)cc2)cc1,0.563,-0.355,-0.105,-0.659,-1.44,0.642,-1.08,-1.92 (inactive),-0.633,-0.204
COC(=O)C(CC#Cc1ccc2c(c1)[C@]1(C(=O)N2)[C@H](C(=O)NC[C@H](O)c2ccccc2)[C@H]2C(=O)O[C@H](c3ccccc3)[C@H](c3ccccc3)N2[C@@H]1c1ccccc1OCCO)C(=O)OC,-0.266,0.423,-0.0996,0.558,1.08,1.27,1.3,0.0111 (inactive),0.254,0.0749
COCCOC(=O)N1C(=O)[C@@]2(c3ccccc31)[C@H](c1ccc(O)cc1)N1[C@H](c3ccccc3)[C@H](c3ccccc3)OC(=O)[C@H]1[C@@H]2C(=O)N1CCCCCCC1,3.84,1.88,0.949,0.802,1.07,2.5,1.29,-3.25 (inactive),3.5,3.27
COCC(=C=CC[C@H](O)c1ccccc1OCCO)C[C@H](O)COCc1ccccc1,-0.287,0.584,-0.0004,1.3,0.41,1.22,0.571,0.291 (inactive),0.092,0.107
COc1ccc(C(=O)Nc2ccc3c(c2)[C@@]2(O[C@H](CCO)[C@@H]([Si](C)(C)c4ccc(OC)cc4)[C@@H]2C)C(=O)N3Cc2ccccc2)cc1,-0.122,0.143,-0.0333,-0.0652,0.562,0.929,1.07,-3.68 (inactive),0.154,0.2
CCOC(=O)C1=CC[C@@H](c2ccc(OC)cc2)N(S(=O)(=O)c2ccc(C)cc2)[C@H]1CC,-0.295,0.495,-0.067,0.398,1.66,1.13,1.11,-3.47 (inactive),1.14,-0.0645
[N-]=[N+]=Nc1ccccc1C[C@@]1(C(=O)NCc2ccccc2)N=C(c2ccc(OCCCO)cc2)O[C@@H]1c1ccccc1N=[N+]=[N-],0.581,0.504,0.0678,1.04,1.09,0.966,1.06,-1.24 (inactive),0.602,-0.175
CC(C)NC(=O)[C@@]1(c2ccc([N+](=O)[O-])cc2)CC(=O)N(CC23CC4CC(CC(C4)C2)C3)[C@@H]1c1ccc(CO)cc1,1.43,0.522,0.516,1.02,1.42,1.9,1.18,-3.57 (inactive),1.86,1.11
CC(C)=CCCC=C(C)C(O)C1C=CC2C(=O)N(c3ccccc3)C(=O)C2N1Nc1ccc(C#N)cc1 (stereo not given),0.314,0.146,0.126,0.178,1.51,1.93,1.23,-1.36 (inactive),0.257,-0.382
COC(=O)C1=CC(CCCO)=CC(c2cccs2)N(Cc2cc3c(cc2Br)OCO3)C=C1C(=O)OC (stereo not given),0.0066,0.951,0.0931,1.02,1.27,1.66,1.33,-2.18 (inactive),0.182,0.0972
COc1ccccc1CN1C(=O)c2ccccc2[C@](Cc2ccccc2I)(C(=O)NCC(C)C)[C@@H]1c1ccc(CO)cc1,1.21,0.204,-0.0049,-0.452,-0.396,1.2,1.15,-2.55 (inactive),0.0126,0.142
COC(=O)[C@@]1(Cc2ccc(F)cc2)[C@H]2c3cc(C(=O)N4CCCC4)n(Cc4cc(F)cc5c4OCOC5)c3C[C@H]2CN1C(=O)c1ccccc1,0.653,-0.622,0.13,0.816,1.75,1.69,0.102,0.869 (inactive),1.56,0.0759
COC(=O)[C@@]1(Cc2ccccc2)N=C(c2ccc(OCCCO)cc2)O[C@H]1c1ccccc1CN=[N+]=[N-],0.261,0.0296,-0.0529,0.0585,0.33,1.02,0.666,-2.6 (inactive),0.226,-0.41
CN(C)c1ccc(C(O)C2C=CC3C(=O)N(Cc4ccccc4)C(=O)C3N2n2cnnc2)cc1 (stereo not given),0.0652,0.0666,-0.0303,0.0521,0.0282,-0.161,-0.103,-1.18 (inactive),0.198,0.244
CC(C)NC(=O)[C@@H]1c2ccccc2C(=O)N(Cc2ccccc2C(F)(F)F)[C@H]1c1ccc(CO)cc1,-0.804,0.313,0.0553,-0.0635,-0.409,-0.774,0.837,-1.26 (inactive),0.618,-0.668
COc1ccc(C#Cc2ccc3c(c2)[C@]2(C(=O)N3)[C@H](C(=O)O)[C@H]3C(=O)O[C@H](c4ccccc4)[C@H](c4ccccc4)N3[C@@H]2c2ccccc2OCCO)cc1,-1.04,0.485,-0.095,0.991,1.26,0.566,1.07,0.205 (inactive),-0.515,-0.583
CC(=O)OCC1C2CC[C@H]3C(OCc4ccc(F)cc4C(F)(F)F)OC[C@]4(C)[C@H]3C2=C(CN4C(=O)OC(C)(C)C)[C@H](C)C1COC(C)=O (stereo not given in full),0.496,1.4,-0.0336,0.363,0.101,0.823,0.783,1.06 (inactive),0.579,0.141
N#Cc1ccc(C(O)C2C=CC3C(=O)NC(=O)C3N2Nc2ccc(Cl)cc2Cl)cc1 (stereo not given),-0.0161,-0.0803,-0.101,0.116,1.45,1.82,0.649,1.79 (inactive),0.119,-0.146
C=C(CCCC)C(=O)CC[C@H](OC(=O)c1ccccc1-c1ccccc1C(=O)O)c1ccc(OCCO)cc1,-0.441,1.06,-0.0876,0.315,-0.181,1.13,1.19,-0.62 (inactive),0.393,-0.236
CC(C)C(=C=CC[C@H](O)c1ccccc1OCCO)C[C@H](O)COCc1ccccc1,-0.322,-0.0849,-0.136,0.483,-0.284,0.294,0.767,-0.843 (inactive),-0.064,-0.0994
CCCC#C[Si](O[C@H](CC)c1cn(Cc2ccccc2)nn1)(C(C)C)C(C)C,-0.0658,0.0418,0.0252,0.435,0.734,0.53,1.02,0.403 (inactive),0.278,-0.166
